Compound activity: PubChem, Broad Institute
EZH2 inh = inhibitors of human EZH2/PRC2 methyltransferase | inhibition, % at 12.5 µM | Q15910 | 57,000 compounds, 0.35% hits | PRC2 H3K27 methylation, DELFIA TRF, 1 h;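 active means mean inhibition of replicates at least 50% and every single replicate also reaching 50%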;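 further: dimethyl H3K27 on biotinylated H3 21-44 peptide detected by antibody; plate controls were median neutral control wells for no effect and median positive control wells for full effect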
Target sequence (Q15910 whole entry, looked up): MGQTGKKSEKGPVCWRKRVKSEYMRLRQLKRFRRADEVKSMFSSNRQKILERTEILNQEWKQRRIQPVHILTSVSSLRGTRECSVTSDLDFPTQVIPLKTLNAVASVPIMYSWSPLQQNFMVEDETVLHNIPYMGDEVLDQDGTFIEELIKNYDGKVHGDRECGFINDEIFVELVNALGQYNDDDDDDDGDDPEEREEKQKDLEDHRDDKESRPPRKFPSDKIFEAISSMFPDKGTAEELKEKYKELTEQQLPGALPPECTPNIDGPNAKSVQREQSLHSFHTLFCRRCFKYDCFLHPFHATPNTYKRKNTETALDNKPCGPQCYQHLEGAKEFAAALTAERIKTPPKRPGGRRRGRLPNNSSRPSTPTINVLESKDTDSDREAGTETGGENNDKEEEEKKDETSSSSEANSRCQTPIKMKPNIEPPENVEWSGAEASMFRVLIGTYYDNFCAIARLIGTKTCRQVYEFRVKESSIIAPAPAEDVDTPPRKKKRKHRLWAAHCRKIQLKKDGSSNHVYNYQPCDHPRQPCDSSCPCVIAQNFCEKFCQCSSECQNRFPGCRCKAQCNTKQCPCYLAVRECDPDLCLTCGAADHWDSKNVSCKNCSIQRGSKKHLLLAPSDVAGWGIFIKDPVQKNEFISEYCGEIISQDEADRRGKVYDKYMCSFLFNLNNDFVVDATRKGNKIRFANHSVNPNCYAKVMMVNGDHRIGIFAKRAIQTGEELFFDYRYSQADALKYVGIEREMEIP
An asterisk follows results filed as active. The sample as a whole holds a higher share of hits than the screen did.

SMILES	EZH2 inh
COc1ccccc1-n1c(CN2C(=O)c3ccccc3C2=O)nc2ccccc2c1=O	-2
Cc1nnc(SCc2nnnn2-c2ccccc2)[nH]c1=O	-6
COc1c(OC2OC(CO)C(O)C(O)C2O)ccc(O)c1C(=O)OCc1ccccc1O[C@@H]1O[C@H](CO)[C@@H](O)[C@H](O)[C@H]1O (stereo partly specified)	18
Cc1cccc(-c2noc(CN(C(=O)c3ccc([N+](=O)[O-])c(C)c3)C(C)C)n2)c1	2
Cn1c(=O)c2c(nc(Sc3nnc(N)s3)n2C)n(C)c1=O	-2
COc1ccc2c(c1)c(CC(=O)O)c(C)n2C(=O)c1ccc(Cl)cc1	7
CC1OC(OCC2OC(Oc3c(-c4ccc(O)c(O)c4)oc4cc(O)cc(O)c4c3=O)C(O)C(O)C2O)C(O)C(O)C1O (stereo unspecified)	0
CN1C2=C(C(=O)CC(C)(C)C2)C(c2ccccc2OCC(=O)Nc2ccc(F)cc2)C2=C1CC(C)(C)CC2=O	0
O=C(CCCCCC(=O)Nc1ccccc1O)N/N=C/c1ccc[nH]1	20
CC(C)c1ccc2c(c1)c1c3c(cncn32)CCC1	4
COc1ccc(-n2c(C)c(C(C)=O)c3cc(OCC(N)=O)ccc32)cc1	24
CCOC(=O)c1cnc(SC2CC(=O)N(c3cccc(F)c3)C2=O)nc1N (stereo unspecified)	7
Cc1cc(NC(=O)CSc2nc3ccccc3[nH]2)ccc1Br	8
O=C(CSc1n[nH]c(-c2ccc(Cl)cc2Cl)n1)Nc1ccc(I)cc1	58*
COc1ccc(N(C(=O)C2CCCCC2)S(=O)(=O)c2cccc3cccnc23)cc1	8
O=C(CCCCC(=O)N/N=C/c1ccccc1Br)NO	23
CO[C@@H]1CN(C)C(=O)c2ccc(NS(=O)(=O)c3cccc(F)c3)cc2OC[C@H](C)N(Cc2cc(F)ccc2F)C[C@@H]1C	54*
COc1ccc(-c2cc(C(F)(F)F)nc(SCC(=O)Nc3ccc(Cl)cc3Cl)n2)cc1	-9
COc1ccc(/C=C/c2cc(O)cc(O[C@@H]3O[C@H](CO)[C@@H](O)[C@H](O)[C@H]3O)c2)cc1	0
COc1ccc(C(C)NC(=O)c2cc(-c3ccccn3)nc3ccc(Br)cc23)cc1OC (stereo unspecified)	-7
COc1ccc(/C=C2/SC(=S)NC2=O)cc1COc1ccc(F)cc1F	92*
COc1ccccc1-n1c(SCC(N)=O)nc2ccc(I)cc2c1=O	-8
O=c1c(-c2ccc(O)cc2)coc2cc(OC3OC(CO)C(O)C(O)C3O)cc(O)c12 (stereo unspecified)	9
COc1ccc(OCC(=O)Nc2sc3c(c2C#N)CCC3)cc1	13
O=C(CCCCCC(=O)N/N=C/c1cccc(Br)c1)NO	11
SMILES	EZH2 inh
N#Cc1c(-c2ccccc2)nc(SCC(=O)Nc2ccc(Oc3ccccc3)cc2)[nH]c1=O	87*
O=[N+]([O-])c1ccccc1-c1ccc(-c2nn3c(-c4ccccc4)nnc3s2)o1	10
CCn1c(SCC(=O)c2cccc([N+](=O)[O-])c2)nnc1-c1ccc(Cl)cc1Cl	-3
Cc1cc2c(=O)n(Cc3ccco3)c(SCc3cc(=O)[nH][nH]3)nc2s1	-3
COc1ccc(/C=C/C(=O)O[C@H]2[C@H](OC3C4O[C@]4(CO)[C@H]4C(O[C@@H]5O[C@H](CO)[C@@H](O)[C@H](O)[C@H]5O)OC=C[C@@H]34)O[C@@H](C)[C@H](O)[C@H]2O)cc1 (stereo partly specified)	8
O=C(O)CCCC[C@@H]1SC[C@@H]2NC(=O)N[C@@H]21	99*
C[C@@H]1CN([C@@H](C)CO)S(=O)(=O)c2ccc(C3=CCCCC3)cc2O[C@H]1CN(C)Cc1cccc(C(=O)O)c1	56*
O=C(CCCCCCC(=O)Nc1ccccc1O)N/N=C/c1ccc(C(=O)O)cc1	-6
C[C@@H]1CN([C@H](C)CO)S(=O)(=O)c2ccc(C#CC3CC3)cc2O[C@H]1CN(C)Cc1cccc(F)c1	19
C[C@H](CO)N1C[C@H](C)[C@H](CN(C)Cc2ccccc2)Oc2cc(C#CC3CC3)ccc2S1(=O)=O	26
CC(C)(C)[S@@](=O)N1Cc2cc(C(=O)NCc3ccncc3)nc(-c3cccc(-c4ccc(C#N)cc4)c3)c2[C@H]1CCO	0
CCOc1ccccc1C(=O)Nc1ccc(S(=O)(=O)Nc2nc(C)cc(C)n2)cc1	-4
O=c1c(OC2OC(CO)C(O)C(O)C2OC2OC(CO)C(O)C(O)C2O)c(-c2ccc(O)cc2)oc2cc(O)cc(O)c12 (stereo unspecified)	87*
O=S(=O)(Nc1ncccn1)c1ccc(NC(=S)Nc2ccc3c(c2)OCCO3)cc1	3
CO[C@@H]1CN(C)C(=O)c2ccc(NS(=O)(=O)c3cccc(F)c3)cc2OC[C@@H](C)N(Cc2cc(F)ccc2F)C[C@@H]1C	48
C/C=C1\[C@H](O[C@@H]2O[C@H](CO)[C@@H](O)[C@H](O)[C@H]2O)OC=C(C(=O)OC)[C@H]1CC(=O)OC	-6
O=C(c1cn(-c2ccccc2)nc1-c1cc2ccccc2oc1=O)n1nnc2ccccc21	0
CCCC#Cc1cnc2c(c1)C(=O)N([C@@H](C)CO)C[C@@H](C)[C@H](CN(C)C(=O)CN1CCOCC1)O2	6
O=C1O[C@@H](c2ccccc2)[C@@H](c2ccccc2)N2[C@@H](c3ccccc3OCCO)[C@]3(C(=O)Nc4ccc(C#CC5(O)CCCCCC5)cc43)[C@@H](C(=O)O)[C@H]12	73*
COc1cccc(C(=O)OCc2nc3ccccc3s2)c1	53*
COC(=O)c1ccc(NC(=O)CCC(=O)c2ccc(OC)cc2)cc1	-1
CCOC(=O)c1c(NC(=O)C2CC(Cl)=CCC2C(=O)O)sc2c1CC(C)CC2 (stereo unspecified)	25
Cc1cc(C)nc(SCC(=O)N2CCN(c3nnc(-c4ccccc4)c4ccccc34)CC2)n1	6
O=c1cc(-c2ccc(O)cc2)oc2c(C3OCC(O)C(O)C3O)c(O)c(C3OC(CO)C(O)C(O)C3O)c(O)c12 (stereo unspecified)	58*
COC(=O)c1ccccc1NC(=O)c1ccc(NC(=O)C(C)Oc2ccccc2)cc1 (stereo unspecified)	4
SMILES	EZH2 inh
C[C@H](CO)N1C[C@H](C)[C@H](CN(C)C(=O)CC2CC2)Oc2cc(C3=CCCC3)ccc2S1(=O)=O	55*
OCCN1CCN(C(=S)NCc2ccco2)CC1	12
COC(=O)CCCCCCC(=O)N/N=C/c1ccc([N+](=O)[O-])s1	-5
Cc1cc(Cl)ccc1OC(C)C(=O)Nc1ccc(C(=O)Nc2ccccc2C(=O)O)cc1 (stereo unspecified)	60*
CS(=O)(=O)N(CC(=O)Nc1cccc(Br)c1)c1cccc2ccccc12	10
C/C=C/[C@H](CCn1cc([C@H](O)c2ccccc2)nn1)[Si](C)(C)c1ccc(OC)cc1	26
CC(=O)c1ccc(NC(=O)CSc2nc(-c3ccccc3)c(C#N)c(=O)[nH]2)cc1	-8
C[C@@H]1O[C@@H](O[C@H]2[C@@H]3C=CO[C@@H](O[C@@H]4O[C@H](CO)[C@@H](O)[C@H](O)[C@H]4O)[C@@H]3[C@@]3(CO)O[C@@H]23)[C@H](OC(=O)/C=C/c2ccc(O)c(O)c2)[C@H](O)[C@H]1O	18
O=C(Cn1nnc(-c2ccccc2)n1)Nc1ccccc1C(=O)O	4
Cc1cccc(N2C(=O)CC(SCC(=O)Nc3ccccc3)C2=O)c1 (stereo unspecified)	4
O=C(Nc1ccc(OCc2nc3ccccc3s2)cc1)c1cccc(I)c1	20
CC(C)CC(=O)O[C@@H]1OC=C(CO[C@@H]2O[C@H](CO)[C@@H](O)[C@H](O)[C@H]2O)[C@H]2C[C@H](O)[C@@](C)(O)[C@@H]12	10
O=C1O[C@H](c2ccccc2)[C@H](c2ccccc2)N2[C@H]1[C@@H](C(=O)N1CCCCCCC1)[C@]1(C(=O)Nc3ccc(C#CC4(O)CCCCCC4)cc31)[C@H]2c1ccc(OCCO)cc1	-20
COC(=O)c1ccc(C2C(C(=O)c3ccco3)C(=O)C(=O)N2Cc2ccco2)cc1 (stereo unspecified)	-7
Cc1ccc(NC(=O)CN(c2ccc(Cl)c(C(F)(F)F)c2)S(C)(=O)=O)cc1	13
O=C1OC(c2ccccc2)C(O)(c2ccccc2)C12CCCCC2 (stereo unspecified)	-15
O=C1c2c(O)cc(O)cc2O[C@H](c2ccccc2)[C@H]1O	8
Cc1ccc(S(=O)(=O)NC(C)C(=O)Nc2ccc(Oc3ccccc3)cc2)cc1 (stereo unspecified)	18
C=C[C@H]1[C@H](O[C@@H]2O[C@H](CO)[C@@H](O)[C@H](O)[C@H]2O)OC=C(C(=O)OC)[C@H]1C[C@@H]1N[C@H](C(=O)O)Cc2c1[nH]c1ccccc21	98*
COc1cc(-c2nnc(SCC(=O)c3cccc([N+](=O)[O-])c3)n2-c2ccccc2)cc(OC)c1OC	9
